The source of these data is PubChem BioAssay AID493168 (National Center for Advancing Translational Sciences (NCATS), 2011).

Results filed as inconclusive are left out. A call without a number means that no potency is given here. The source made the active and inactive calls. The call rests on the fitted dose curve; in most records, active means well fitted inhibition curve with a large enough effect; inconclusive means small, poorly fitted or top-dose-only effect, or effect the other way; inactive means flat fitted curve, though single readings scatter.
Potency means the concentration at half of the fitted maximal effect.

Sequence of Ubiquitin carboxyl-terminal hydrolase 2 (Homo sapiens) (O75604 whole entry, looked up): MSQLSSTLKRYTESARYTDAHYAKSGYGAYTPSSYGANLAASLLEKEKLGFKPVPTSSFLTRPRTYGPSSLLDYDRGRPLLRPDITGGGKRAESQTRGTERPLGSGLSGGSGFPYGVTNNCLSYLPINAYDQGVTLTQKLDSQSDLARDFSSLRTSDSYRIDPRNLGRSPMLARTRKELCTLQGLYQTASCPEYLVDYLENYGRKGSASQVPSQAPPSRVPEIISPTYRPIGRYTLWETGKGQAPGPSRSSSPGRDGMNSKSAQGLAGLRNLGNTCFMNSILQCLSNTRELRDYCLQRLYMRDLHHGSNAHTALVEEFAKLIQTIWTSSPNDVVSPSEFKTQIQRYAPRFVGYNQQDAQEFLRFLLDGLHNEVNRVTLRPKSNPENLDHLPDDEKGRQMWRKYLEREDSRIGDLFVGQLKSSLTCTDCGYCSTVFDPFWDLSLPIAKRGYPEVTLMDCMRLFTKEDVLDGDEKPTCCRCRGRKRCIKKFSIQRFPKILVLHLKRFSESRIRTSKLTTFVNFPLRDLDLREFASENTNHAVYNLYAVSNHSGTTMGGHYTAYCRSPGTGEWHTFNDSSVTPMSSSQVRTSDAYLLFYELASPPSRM

The assay addresses Ubiquitin carboxyl-terminal hydrolase 2 (Homo sapiens) (UniProt O75604). Put plainly: Confirmation Assay for Inhibitors of Ubiquitin-specific Protease USP2a Using CHOP2 as the Reporter. Further: nearly all actives have a fitted effect of over 55% in size. To be noted: USP2 core, Ub-CHOP2 coupled reporter fluorescence; series mostly up to 38.3 µM. A digest of the protocol: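 USP2 core (10 nM final) was preincubated with compound for 30 min at RT in Tris-HCl pH 8.0, CaCl2, beta-mercaptoethanol, CHAPS. Ub-CHOP2 and reporter substrate (25 nM final each) were added, and fluorescence (Ex 485/Em 531 nm) was read after 60 min.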
As to `CC(C)Cn1c(SCC(N)=O)nnc1-c1cccc(S(=O)(=O)N2CCOCC2)c1`, the Potency result is “inactive”.
Then `COc1cc(C(=O)OCC(=O)Nc2c(F)c(F)c(F)c(F)c2F)cc(OC)c1OC`, with “inactive”; and `Cc1ccc(NC(=O)Cn2nc(C)c3ccccc3c2=O)cc1F`, with “inactive”; and `Cc1ccc(C=Nc2ccccc2C(N)=O)cc1`, with “inactive”.
Consider `Oc1ccccc1/C=N/Nc1ncc(Br)cn1`, for which the Potency result was “inactive”.
As to `CC(/C=N/NC(=O)c1cc(-c2cccs2)[nH]n1)=C\c1ccccc1`, the Potency result is “inactive”.
Then `Cc1ccc(N(CC(=O)N/N=C/c2ccco2)S(=O)(=O)c2ccccc2)cc1`, with “inactive”; and `COC(=O)c1[nH]c2ccccc2c1NC(=O)CN1CCCc2ccccc21`, with “inactive”; and `COc1ccccc1NC(=O)N1CCN(c2ccccn2)CC1`, with “inactive”.
For `C=CCNCCOCCOc1ccccc1-c1ccccc1`, the Potency result is “inactive”.
For `CCCCCCCCCC[N+](C)(C)CC/C=C1/c2ccccc2Sc2ccc(Cl)cc21`, the Potency was 13.1 µM (active).
Turning to `O=C(Cc1ccc(S(=O)(=O)N2CCOCC2)s1)NCCC(c1ccccc1)c1ccccc1`, the Potency result was “inactive”.
With `CC1(C)CC(=O)C2=C(C1)NCN(CCCN1CCOCC1)C2`, the Potency entry was “inactive”.
As for `C=C(CCC(=O)c1ccccc1)C(=O)c1ccccc1`, the Potency result is “inactive”.
As for `Cc1cc(C)cc(C(=O)Nc2ccc(N3CCCC3)cc2)c1`, the Potency entry is “inactive”.
Turning to `CN(C)S(=O)(=O)c1cccc(NC(=S)NNC(=O)c2cc3ccccc3cc2O)c1`, the Potency result is “inactive”.
In the case of `COc1ccc(NC(=O)C2CC(=O)OC2c2ccccc2)cc1` (centres undefined), the Potency entry is “inactive”.
With `O=c1cc(CO)oc(CN2CCN(Cc3ccccc3)CC2)c1O`, the Potency entry was “inactive”.
Then `CCNC(=S)N/N=C/c1cn(Cc2ccc(F)cc2)c2ccccc12`, with “inactive”.
